We go through 4 molecules from PubChem BioAssay (EPA / NIEHS).

Read-out in test [1]: Interleukin 2 (IL2), IL2 (gene 3558)
Kind of test: BSK_BT_xIL2: BioMAP Diversity Plus: BT Assay for Interleukin 2 (IL2) Biomarker Activity (AID 2284245). The note with it: primary human B cells with PBMC. In short, it runs like this: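 B cell + PBMC co-culture (human primary), compound added, 24 h incubation; secreted IL-2 measured multiplexed on Luminex xMAP; gain-of-signal fit vs DMSO.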

Read-out in test [2]: Basic fibroblast growth factor (bFGF), FGF2 (gene 2247)
Kind of test: BSK_MyoF_bFGF: BioMAP Diversity Plus: MyoF Assay for Basic fibroblast growth factor (bFGF) Biomarker Activity (AID 2284246). The note with it: primary human lung fibroblasts. In short, it runs like this:
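ELISA-measured bFGF level serves as the read-out, taken 24 h after chemical dosing of human lung fibroblasts. Values represent signal gain over the DMSO negative control.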

Read-out in test [3]: Collagen IV, COL4A1 (gene 1282)
Kind of test: BSK_MyoF_CollagenIV: BioMAP Diversity Plus: MyoF Assay for Collagen IV Biomarker Activity (AID 2284247). The note with it: primary human lung fibroblasts. A digest of the protocol:
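Steps: dose human lung fibroblasts; culture 24 h; quantify Collagen IV by ELISA; fit increase versus DMSO control. Parallel SRB total-protein staining (0.1% SRB after 10% TCA fixation, 560 nm) tracks overt cytotoxicity.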

Read-out in test [4]: Plasminogen activator inhibitor-1 (PAI1), SERPINE1 (gene 5054)
Kind of test: BSK_MyoF_PAI1: BioMAP Diversity Plus: MyoF Assay for Plasminogen activator inhibitor-1 (PAI1) Biomarker Activity (AID 2284256).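 As to outcome: PAI-1 read 24 h after compound addition.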 The note with it: primary human lung fibroblasts. A digest of the protocol: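 Primary human lung fibroblasts treated with chemical for 24 h; PAI-1 levels quantified by ELISA relative to DMSO. Cytotoxicity was assessed in parallel cultures by SRB total-protein staining (0.1% SRB after 10% TCA fixation, 560 nm).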

Read-out in test [5]: Interleukin-8 (IL8), CXCL8 (gene 3576)
The test is described as follows: BSK_MyoF_IL8: BioMAP Diversity Plus: MyoF Assay for Interleukin-8 (IL8) Biomarker Activity (AID 2284261). The note with it: primary human lung fibroblasts. A digest of the protocol: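 Human lung fibroblast (MyoF system) cultures dosed for 24 h, then IL-8 measured by ELISA. Response taken relative to DMSO; parallel SRB total-protein staining for cytotoxicity.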

Read-out in test [6]: Decorin, DCN (gene 1634)
The test is described as follows: BSK_MyoF_Decorin: BioMAP Diversity Plus: MyoF Assay for Decorin Biomarker Activity (AID 2284265). The note with it: primary human lung fibroblasts. A digest of the protocol:
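Human lung fibroblast cultures were dosed for 24 h, and decorin was then measured by ELISA. Parallel cultures were stained with sulforhodamine B for total protein as a cytotoxicity check. Gain of signal was fitted relative to DMSO.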

Test [7] can be described thus: BSK_MyoF_SRB: Viability Assessment in the BioMAP Diversity Plus: MyoF Assay (AID 2284267).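 Also: total protein by SRB absorbance in parallel cultures as cytotoxicity measure.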 The note with it: primary human lung fibroblasts. In short, it runs like this:
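Read-out is SRB absorbance at 560 nm, reflecting total protein in parallel lung fibroblast cultures harvested 24 h after compound addition. Cells were TCA-fixed (10%) and stained with 0.1% SRB; activity is referenced to DMSO.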

Read-out in test [8]: Matrix Metallopeptidase 1 (MMP1), MMP1 (gene 4312)
The test is described as follows: BSK_MyoF_MMP1: BioMAP Diversity Plus: MyoF Assay for Matrix Metallopeptidase 1 (MMP1) Biomarker Activity (AID 2284268). The note with it: primary human lung fibroblasts. A digest of the protocol:
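Human lung fibroblast primary cells; MMP1 measured by ELISA 24 h after dosing, fitted in the positive direction relative to DMSO. Parallel SRB staining (0.1%, after 10% TCA fixation, 560 nm) assesses overt cytotoxicity.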

Read-out in test [9]: Monokine induced gamma interferon (MIG), CXCL9 (gene 4283)
Kind of test: BSK_KF3CT_MIG: BioMAP Diversity Plus: KF3CT Assay for Monokine induced gamma interferon (MIG) Biomarker Activity (AID 2284248). The note with it: primary human keratinocytes with fibroblasts. In short, it runs like this: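 Human keratinocyte–foreskin fibroblast co-culture; MIG measured by ELISA 24 h after chemical dosing, fitted upward versus DMSO. Cytotoxicity was assessed in parallel cultures by SRB total-protein staining read at 560 nm.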

Read-out in test [10]: Vascular cell adhesion molecule 1 (VCAM1), VCAM1 (gene 7412)
The test is described as follows: BSK_BF4T_VCAM1: BioMAP Diversity Plus: BF4T Assay for Vascular cell adhesion molecule 1 (VCAM1) Biomarker Activity (AID 2284249). The note with it: primary human bronchial epithelial cells with fibroblasts. In short, it runs like this: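 Human bronchial epithelial cell and dermal fibroblast co-culture exposed 24 h. VCAM-1 measured by ELISA; parallel SRB total-protein staining for cytotoxicity. Fitted in positive direction relative to DMSO.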

Read-out in test [11]: Collagen I, COL1A1 (gene 1277)
Kind of test: BSK_hDFCGF_CollagenI: BioMAP Diversity Plus: hDFCGF Assay for Collagen I Biomarker Activity (AID 2284250). The note with it: primary human foreskin fibroblasts. A digest of the protocol: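 Human skin primary fibroblasts dosed with test chemical, harvested at 24 h, Collagen I quantified by ELISA; parallel SRB staining (0.1% SRB after 10% TCA fixation, 560 nm) tracked cytotoxicity.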

Read-out in test [12]: Interferon-inducible T-cell alpha chemoattractant (ITAC), CXCL11 (gene 6373)
The test is described as follows: BSK_hDFCGF_ITAC: BioMAP Diversity Plus: hDFCGF Assay for Interferon-inducible T-cell alpha chemoattractant (ITAC) Biomarker Activity (AID 2284251). The note with it: primary human foreskin fibroblasts. In short, it runs like this: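 ELISA readout of I-TAC after 24 h chemical exposure; human dermal foreskin fibroblast primary cells. Positive-direction fitting vs DMSO baseline. Parallel SRB total-protein staining (0.1% SRB after 10% TCA fixation, 560 nm) flags cytotoxicity.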

Read-out in test [13]: Plasminogen activator inhibitor-1 (PAI1), SERPINE1 (gene 5054)
The test is described as follows: BSK_KF3CT_PAI1: BioMAP Diversity Plus: KF3CT Assay for Plasminogen activator inhibitor-1 (PAI1) Biomarker Activity (AID 2284252). The note with it: primary human keratinocytes with fibroblasts. A digest of the protocol: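 ELISA read-out of PAI-1 taken 24 h after chemical treatment of a human skin primary co-culture of keratinocytes and foreskin fibroblasts. Increases over DMSO-treated wells defined activity.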

Read-out in test [14]: Interleukin-8 (IL8), CXCL8 (gene 3576)
The test is described as follows: BSK_KF3CT_IL8: BioMAP Diversity Plus: KF3CT Assay for Interleukin-8 (IL8) Biomarker Activity (AID 2284254). The note with it: primary human keratinocytes with fibroblasts. In short, it runs like this: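 Human keratinocyte/foreskin fibroblast co-culture dosed 24 h; IL-8 measured by ELISA relative to DMSO. Parallel cultures stained with SRB for total protein to flag cytotoxicity.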

Read-out in test [15]: Macrophage Inflammatory Protein-1 Alpha (MIP1a), CCL3 (gene 6348)
Kind of test: BSK_IMphg_MIP1a: BioMAP Diversity Plus: IMphg Assay for Macrophage Inflammatory Protein-1 Alpha (MIP1a) Biomarker Activity (AID 2284255). The note with it: primary human endothelial cells with macrophages. A digest of the protocol:
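Co-culture of human venular endothelial cells and macrophages exposed to compounds for 24 h; MIP-1a measured by ELISA relative to DMSO. Cytotoxicity assessed in parallel cultures by sulforhodamine B total-protein staining at 560 nm.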

Read-out in test [16]: CD69, CD69 (gene 969)
Kind of test: BSK_IMphg_CD69: BioMAP Diversity Plus: IMphg Assay for CD69 Biomarker Activity (AID 2284257). The note with it: primary human endothelial cells with macrophages. A digest of the protocol: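 Human venular endothelial cells co-cultured with macrophages; CD69 quantified by ELISA 24 h after compound addition. Activity fitted in the positive direction relative to DMSO baseline; cytotoxicity tracked in parallel cultures via SRB total-protein staining.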

Read-out in test [17]: Eotaxin 3, CCL26 (gene 10344)
Kind of test: BSK_BF4T_Eotaxin3: BioMAP Diversity Plus: BF4T Assay for Eotaxin 3 Biomarker Activity (AID 2284258). The note with it: primary human bronchial epithelial cells with fibroblasts. A digest of the protocol:
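Co-culture of human bronchial epithelial cells and dermal fibroblasts, exposed to chemicals for 24 h versus DMSO. Eotaxin-3 quantified by ELISA; cytotoxicity checked in parallel cultures by sulforhodamine B total-protein staining.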

Read-out in test [18]: Monocyte Chemoattractant Protein-1 (MCP1), CCL2 (gene 6347)
Kind of test: BSK_BF4T_MCP1: BioMAP Diversity Plus: BF4T Assay for Monocyte Chemoattractant Protein-1 (MCP1) Biomarker Activity (AID 2284259). The note with it: primary human bronchial epithelial cells with fibroblasts. A digest of the protocol:
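Co-culture of bronchial epithelial cells and dermal fibroblasts dosed with chemical; MCP-1 measured by ELISA 24 h later. Activity fitted in positive direction versus DMSO; cytotoxicity checked by SRB staining in parallel cultures.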

Read-out in test [19]: CD90, THY1 (gene 7070)
Kind of test: BSK_BF4T_CD90: BioMAP Diversity Plus: BF4T Assay for CD90 Biomarker Activity (AID 2284262). The note with it: primary human bronchial epithelial cells with fibroblasts. A digest of the protocol:
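Co-culture of human bronchial epithelial cells and dermal fibroblasts, 24 h compound exposure. Cell-surface CD90 measured by ELISA relative to DMSO; parallel SRB total-protein staining for cytotoxicity.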

Read-out in test [20]: KRT18 (gene 3875)
Kind of test: BSK_BF4T_Keratin818: BioMAP Diversity Plus: BF4T Assay for Keratin 818 Biomarker Activity (AID 2284266). The note with it: primary human bronchial epithelial cells with fibroblasts. In short, it runs like this: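 Co-culture of human bronchial epithelial cells and dermal fibroblasts, chemical exposure 24 h. Keratin 8/18 measured by ELISA; positive-direction fit vs DMSO. SRB total protein run in parallel cultures for cytotoxicity.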

Activity calls are given as the source filed them. The calls were made as follows: active = hit-call score of the fitted dose curve at least 0.9, where 1 is the maximum; inactive = score below 0.9.

Turning to `Cc1ccc2c(c1N)C(=O)c1ccccc1C2=O`, the result in test [1], in [2], in [3], in test [4], in test [5] and in [6] was inactive. In addition, the result in test [7] and in [8] was inactive.
For the molecule `CCOP(=S)(S)OCC`, the result in [1], in [2], in [3], in test [4], in test [5] and in test [6] was inactive. In addition, the outcome in [7] and in test [8] was inactive.
Turning to `O=C(O)C=CC(F)(C(F)(F)F)C(F)(F)F`, the result in test [1], in test [2], in [3], in [9], in test [10] and in test [11] was inactive. In addition, the outcome in test [12], in [13], in test [14], in [15], in test [4] and in test [16] was inactive. In addition, the result in test [17], in test [18], in test [5], in test [19], in test [6] and in test [20] was inactive. For the same molecule, the outcome in [7] and in test [8] was inactive.
As for `O=c1ssc(Cl)c1Cl`, the concentration at half-maximal activity (AC50) was 6.44 µM (active) in [1]; 11.4 µM (active) in test [2]; 7.41 µM (active) in test [3]; 11.1 µM (active) in [4]; 9.67 µM (active) in test [6]; 5.58 µM (active) in test [7]. The AC50 in test [8] is 20 µM (active). The outcome in test [5] was inactive.
